Laboratory results published in PMC4336329 (PLoS ONE, 2015).
In all, about 310,000 compounds went through this assay and about 14,000 (4.5%) showed an effect of 50% or more. The effect is printed as a negative number. The sample holds strong results, similar compounds and a random draw of the others, so the mix is not that of the screen.

Biological target: human ether-à-go-go-related gene (hERG) potassium channel (human, UniProt Q12809)
Experiment: primary screen, population patch clamp on CHO cells stably expressing hERG; higher = less effect of the substance
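Also: peak tail current of the secondary pulse compared with the same well before compound.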

human ether-à-go-go-related gene (hERG) potassium channel, sequence (Q12809 whole entry, looked up): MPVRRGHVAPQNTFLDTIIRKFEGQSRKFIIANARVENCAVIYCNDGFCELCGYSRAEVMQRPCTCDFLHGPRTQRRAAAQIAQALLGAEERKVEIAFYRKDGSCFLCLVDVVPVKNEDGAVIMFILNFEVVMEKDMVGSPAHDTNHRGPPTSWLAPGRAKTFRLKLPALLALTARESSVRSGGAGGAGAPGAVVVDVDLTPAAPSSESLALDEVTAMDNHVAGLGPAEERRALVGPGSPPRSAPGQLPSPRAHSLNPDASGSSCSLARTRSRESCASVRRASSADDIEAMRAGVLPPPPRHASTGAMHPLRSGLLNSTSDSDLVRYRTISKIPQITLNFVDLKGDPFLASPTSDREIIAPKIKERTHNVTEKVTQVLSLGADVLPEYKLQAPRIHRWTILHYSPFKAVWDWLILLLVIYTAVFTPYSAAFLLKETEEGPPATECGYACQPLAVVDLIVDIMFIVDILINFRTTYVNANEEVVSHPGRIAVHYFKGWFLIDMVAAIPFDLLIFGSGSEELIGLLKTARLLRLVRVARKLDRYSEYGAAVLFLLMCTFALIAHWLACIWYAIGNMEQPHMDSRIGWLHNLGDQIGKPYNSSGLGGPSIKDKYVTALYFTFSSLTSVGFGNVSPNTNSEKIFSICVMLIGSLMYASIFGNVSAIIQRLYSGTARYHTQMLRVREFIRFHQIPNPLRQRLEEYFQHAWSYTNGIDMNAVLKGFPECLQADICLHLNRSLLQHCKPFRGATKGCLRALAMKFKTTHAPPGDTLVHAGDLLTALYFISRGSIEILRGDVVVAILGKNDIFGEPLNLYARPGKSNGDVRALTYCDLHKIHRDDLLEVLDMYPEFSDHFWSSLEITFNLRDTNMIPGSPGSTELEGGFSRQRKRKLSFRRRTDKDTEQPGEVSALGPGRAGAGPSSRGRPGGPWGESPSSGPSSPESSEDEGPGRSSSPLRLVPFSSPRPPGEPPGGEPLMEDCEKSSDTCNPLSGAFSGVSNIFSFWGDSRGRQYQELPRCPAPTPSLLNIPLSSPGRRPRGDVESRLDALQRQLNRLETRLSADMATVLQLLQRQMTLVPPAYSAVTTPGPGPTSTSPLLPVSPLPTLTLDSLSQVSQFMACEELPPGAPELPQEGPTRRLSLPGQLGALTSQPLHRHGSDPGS

| Compound | hERG current change (%, negative = inhibition) at 10uM |
| --- | --- |
| O=C(CCCCCNC(=O)N1CCn2c1nc1ccccc12)NCc1ccccc1Cl | -16.6% |
| C=CCNc1nc(N2CCCC2)nc2ccccc12 | -78.3% |
| CNc1nc(SC(C)C(=O)Nc2ccc(Cl)c(Cl)c2)nc(N2CCOCC2)n1 (centres unmarked) | 19.6% |
| COc1ccc(CNC(=O)CN2CCC(C(=O)c3ccc(OC)cc3)CC2)cc1 | -58% |
| Cc1ccc(C)c(N2CCN(C(=O)COc3cc(=O)n(C)c4ccccc34)CC2)c1 | -32.3% |
| CN(C)c1nc(OCCNC(=O)Nc2ccccc2)nc(N2CCCCC2)n1 | 0.123% |
| COc1ccc(CN2CCN(C(C)C(=O)N3CCc4ccccc43)CC2)cc1OC (centres unmarked) | -74% |
| O=C(CC1C(=O)NCCN1CC1CCCCC1)NCc1ccccc1Cl (centres unmarked) | -5.9% |
| CN=C1S/C(=C/c2cn(CC(=O)OC)c3ccccc23)C(=O)N1C | 11.1% |
| Cc1cc(OC(C)C(=O)NC2CCN(Cc3ccccc3)CC2)c2c(C)cc(=O)oc2c1 (centres unmarked) | -15.2% |
| Clc1cccc(CNCCc2c[nH]c3ccccc23)c1.O=C(O)C(=O)O | -14% |
| O=c1c2ccccc2nc2n1CCC2 | 13.6% |
| O=c1[nH]c(SCc2ccc(Cl)cc2)nc2ccsc12 | -67% |
| OC(CN1CCN(c2ccc(C(F)(F)F)cn2)CC1)c1ccccc1 (centres unmarked) | -26.5% |
| O=c1[nH]c2cc3c(cc2cc1C(c1nnnn1C1CCCC1)N1CCSCC1)OCCO3 (centres unmarked) | 13.6% |
| O=C(CSc1nnc(-c2ccncc2)n1Cc1ccco1)Nc1nc(-c2ccccc2)cs1 | -57.4% |
| O=C(COc1ccccc1)N1CCN(C(=O)Cc2ccccc2)CC1 | -1.51% |
| Cc1ccc2c(C)c(C(=O)N(Cc3cccs3)C3CCS(=O)(=O)C3)oc2c1 (centres unmarked) | -20.8% |
| CCCCC1=CC2=CC(=O)C(C)(OC(=O)CC)C(=O)C2=CN1CCc1ccc(Br)cc1 (centres unmarked) | -58.9% |
| CNCc1ccccc1OCc1ccccc1F.Cl | -4.37% |
| COc1ccc(OCC(=O)N(Cc2cccs2)C2CCS(=O)(=O)C2)cc1 (centres unmarked) | -6.75% |
| O=C(CN1CCN(CC(=O)Nc2ccc(Cl)cc2)CC1)Nc1ccc(F)cc1 | -76.9% |
| Cn1ccnc1C(=O)c1cc(=O)c2ccccc2o1 | 8.14% |
| Cc1c(C(=O)NCc2ccccc2)cnn1-c1ccccc1 | -2.6% |
| COc1cccc(NC(=O)CN(C)C(=O)c2ccc(N3CCCCC3)c([N+](=O)[O-])c2)c1 | -12.9% |

| Compound | hERG current change (%, negative = inhibition) at 10uM |
| --- | --- |
| CC(=O)c1ccc(NC(=O)N2CCN(c3ccc(C)cc3)C(C)C2)cc1 (centres unmarked) | -19.6% |
| CC1CN(c2nn3c(=O)c4ccccc4nc3c3ccccc23)CC(C)O1 (centres unmarked) | -25.7% |
| O=C(NNC(=O)c1ccncc1)Nc1ccc([N+](=O)[O-])cc1 | 11.2% |
| Cc1cccc(C)c1OCc1cc(C(=O)N(Cc2nccn2C)C(C)C)no1 | -5.91% |
| Cc1cc(NN)nc(Cc2ccccc2)n1 | 10.2% |
| CC(C)NC(=O)C(=O)NCCCN1CCOCC1 | 25.1% |
| Cc1ccc(S(=O)(=O)N2CCN(C(=O)COc3ccc(C)nc3[N+](=O)[O-])CC2)c(C)c1 | -61% |
| Cc1ccc2nc(SCc3cn4c(C)cc(C)nc4n3)[nH]c2c1 | -20.9% |
| O=C1C2CCCN2C(=O)N1CCCCN1CCN(c2ccc(F)cc2)CC1 (centres unmarked) | -43.2% |
| COc1cccc(/C=N/NC(=O)c2nnn(-c3nonc3N)c2C(C)C)c1 | 11.4% |
| Clc1ccc2nc(-c3ccc(Br)s3)cn2c1 | 8.14% |
| CSc1cccc(NC(=O)Nc2ccccc2C(N)=O)c1 | 15.3% |
| CCOC(=O)N1CCN(C(=O)c2cc3cc(OC)c(OC)cc3[nH]2)CC1 | 5.96% |
| Br.N=c1n(CC(=O)c2ccc([N+](=O)[O-])cc2)c2ccccc2n1Cc1ccccc1Cl | -23.6% |
| CCn1nc(C)c(CNC(=O)CCc2nnc(Cc3c[nH]c4ccccc34)o2)c1C | 42% |
| CCc1ccc(CN(C(=O)COc2c(C)cccc2C)C2CCS(=O)(=O)C2)cc1 (centres unmarked) | -12.2% |
| CC(=O)c1ccc(OCC(O)CN(C)CCOc2ccc(Br)cc2)cc1 (centres unmarked) | 23.4% |
| COc1ccccc1CN1Cc2cccc3c2[C@@H](CC1=O)[C@H](O)[C@H](O)C3 | 4.43% |
| CCOC(=O)c1c([N+](=O)[O-])c(C)[nH]c(=O)c1C#N | 21.1% |
| CC(C)NCC(=O)Nc1c2c(nc3ccccc13)CCC2.O=C(O)C(=O)O | 6.26% |
| COCC(=O)Nc1sc2c(c1C(=O)OC)CCCC2 | -11.7% |
| COc1cc(C(=O)NCCCn2ccnc2)cc(OC)c1OC.Cl | 20.6% |
| COC(=O)c1ccc(COc2ccc(C)c(C)c2)o1 | 12.3% |
| CCOC(=O)N1CCN(CC(O)COc2c(C)cc(C)cc2C)CC1.Cl (centres unmarked) | -18% |
| CC(C)c1csc2nc3n(c(=O)c12)CCCCC3 | -10.7% |

| Compound | hERG current change (%, negative = inhibition) at 10uM |
| --- | --- |
| CCOC(=O)c1c(C)n(-c2ccccc2)c2ccc(OCCN(C)C)cc12 | -10.6% |
| O=C1CN(Cc2nc3cc(Cl)ccc3c(=O)[nH]2)CCN1 | 25.4% |
| O=C(Nc1ccc2c(c1)OCO2)[C@@H]1CCCN1S(=O)(=O)c1cccc2cccnc12 | -6.18% |
| O=S(=O)(NCc1ccccn1)c1cc(OCC(F)(F)F)ccc1OCC(F)(F)F | -69.9% |
| COc1ccc(CNC(=O)C2CCN(c3nc(OC)nc(OC)n3)CC2)cc1 | -65.1% |
| CC(C)c1nc(-c2ccc([N+](=O)[O-])cc2)cs1 | 1.87% |
| Cc1cc(N2CCCCC2)nc2ccc(NC(=O)c3ccc(Br)o3)cc12 | -52.9% |
| Cc1nn(C)c(C(=O)N/N=C/c2ccncc2)c1Cl | 7.35% |
| O=C(Nc1cc(C(F)(F)F)ccc1Cl)C(NCc1ccccc1)c1ccccc1 (centres unmarked) | 2.13% |
| C=CCc1ccc(OCC(O)CN2CCN(c3ccccc3OC)CC2)c(OC)c1.Cl (centres unmarked) | -16.2% |
| S=c1[nH]nc(-c2ccco2)n1/N=C/c1c(Cl)cccc1Cl | -10.9% |
| Cc1ccc(C(=O)NCCCn2ccnc2)cn1 | 4.36% |
| CC1=C[C@@H](C)[C@@H](c2ccc(C(F)(F)F)cc2)OC1=O | 7.01% |
| CS(=O)(=O)N(CC(=O)NCCSCc1c(F)cccc1Cl)c1cccc([N+](=O)[O-])c1 | -15.9% |
| Cl.O=C(NC1CCN(Cc2ccccc2)CC1)c1cc(-c2ccccn2)nc2ccccc12 | -69.4% |
| COc1cccc(/C=C/C(=O)c2ccc3c(c2)OCO3)c1OC | 1.82% |
| CN1CCN(c2nc(-c3ccccc3)ncc2S(=O)(=O)c2ccccc2)CC1 | -63.2% |
| COc1ccc(-c2nn(CCC#N)cc2C(=O)NCc2ccccc2)cc1OC | -42.3% |
| O=C(Cc1ccccc1)NCC(=O)N1CCCCCC1 | 9.71% |
| Cc1ccc(C(C(=O)NCc2ccco2)N(C(=O)CNC(=O)c2cccs2)c2ccc(C)cc2C)cc1 (centres unmarked) | -10.3% |
| CC(O)CNCCCOc1ccccc1OCc1ccccc1.O=C(O)C(=O)O (centres unmarked) | -36.7% |
| CN1/C(=C/C=N/n2cnnc2)C(C)(C)c2ccccc21 | -1.92% |
| COc1ccc(CN2C3CCCC2CC(NC(=O)Nc2cccc(C)c2)C3)cc1 (centres unmarked) | -75.3% |
| COc1ccccc1NC(=O)Cn1c(C)cc(=O)c2cccc(OC)c21 | -33.3% |
| Cc1cccc(CSc2nc3c(cc2C#N)CCC3)c1 | 13.7% |

| Compound | hERG current change (%, negative = inhibition) at 10uM |
| --- | --- |
| CN1C[C@@H]2C(c3ccc(Cl)nc3)C3(c4ccc(C#N)cc4)CC2(C3)[C@H]1c1ccccc1 (some centres unmarked) | -54.9% |
| COCCNC(=O)CCC1CCN(Cc2cccc(-c3ccc(C)o3)c2)CC1 | -25.3% |
| COc1ccc(/C=C/C(=O)OCC(=O)c2ccc3c(c2)NC(=O)CO3)c(OC)c1 | 1.6% |
| CC(C)C(NS(=O)(=O)c1cccs1)C(=O)NCc1ccc2c(c1)OCO2 (centres unmarked) | -12% |
| CCOC(=O)c1ccc(S(=O)(=O)N2CCN(CC(O)COc3cccc(C(C)=O)c3)CC2)cc1.O=C(O)C(=O)O (centres unmarked) | -6.64% |
| O=c1c2ccccc2nc(/C=C/c2cccc([N+](=O)[O-])c2)n1CCCO | -43% |
| CC1(C)SC(=S)N(NC(=O)Nc2ccccc2)C1N(O)C(=O)Nc1ccccc1 (centres unmarked) | 12.7% |
| CC(OC(=O)CCCC(=O)Nc1ccc(F)cc1)C(=O)c1ccccc1 (centres unmarked) | -5.79% |
| Cc1nc(C(C)NC(=O)c2cc(COc3ccc(F)c(F)c3)on2)cs1 (centres unmarked) | -11.2% |
| CCN(CC)c1nc2ccccc2n2cnnc12 | -16.4% |
| Cc1ccnc(NS(=O)(=O)c2ccccc2)c1 | 15.2% |
| Clc1ccc(CN2CCCCCC2)cc1Cl | -7.66% |
| O=C(c1ccc(Cl)cc1)c1ccc(OCC(O)CN2CCCCC2)cc1 (centres unmarked) | -75.1% |
| CN(Cc1ccccc1Cl)C(=O)c1cc2ccccc2o1 | -2.37% |
| Cc1cc(NC(=O)c2c([N+](=O)[O-])cnn2C)no1 | 14.2% |
| CCOc1ccc2oc(C(=O)NC(C)(C)CC)c(C)c2c1 | -3% |
| CCN1CCN(c2nc3c(c(=O)[nH]c(=O)n3C)n2CCCc2ccccc2)CC1 | -79.2% |
| O=C(COc1ccccc1)N1CCN(c2ncccn2)CC1 | 10.5% |
| COc1ccc(S(=O)(=O)N2CCCCCC2)cc1C(=O)OCC(=O)NC(C)(C)C | -17.5% |
| O=c1c2ccccc2nc(N2CCCC2)n1-c1ccccc1 | 10.7% |
| Cc1ccc2c(c1)nnn2C1CCN(C(=O)Nc2ccccc2C)CC1 | -22.6% |
| CCOC(=O)c1ccc(NC2c3ccccc3C(=O)N2c2ccccn2)cc1 (centres unmarked) | 9.93% |
| O=C(NCCOc1ccccc1)C1CCC(=O)N(CCc2ccc(Cl)cc2)C1 (centres unmarked) | -88.2% |
